{"source": "PubChem BioAssay (NCATS)", "note": "Results filed as inconclusive are left out. Activity calls are given as the source filed them. The call rests on the fitted dose curve; in most records, active means well fitted cell-killing curve with a large enough effect; inconclusive means small, poorly fitted or top-dose-only effect; inactive means flat fitted curve, though single readings scatter. On the % scale 0 is the no-effect control and ±100 the full control effect; potency means the concentration at half of the fitted maximal effect.", "data": [{"experiment": "qHTS of pediatric cancer cell lines to identify multiple opportunities for drug repurposing: Primary screen for Rh18 cells (AID 1347102); further: nearly all actives have a fitted effect of over 65% in size", "conditions": "Rh18 rhabdomyosarcoma viability, CellTiter-Glo luminescence, 48 h; series mostly up to 46 µM; activity change, negative = cytotoxic: at the top concentration", "excerpt": "Drug repurposing or repositioning has been offered as a strategy for drug development in oncology programs. This approach has special potential for childhood cancers and other rare or orphan diseases, where the expected return on new drug development has been a disincentive to pharmaceuticals.\nIn this project we exploit the poly-pharmacology of drugs to discover new indications via phenotypic screening of a panel of 19 well-characterized cell lines derived from solid tumors seen in children and adolescents. The goal is to identify approved drugs with previously unrecognized anticancer properties that has the potential to reveal new mechanisms and biological processes involved in carcinogenesis or drug resistance. We employed a titration-based paradigm (quantitative high-throughput screening or qHTS), where all compounds were tested at multiple concentrations for their effect on cell viability. Concentration-response curves (CRCs) were derived directly from the primary screen, and both potency and efficacy values were used to identify compounds with robust bioactivity profiles. We screened the NIH Chemical Genomics Center (NCGC) Pharmaceutical Collection (NPC) and Mechanism Interrogation Plate (MIPE) small molecule collections of approved and investigational compounds against these cell lines; and measured metabolically active cells after 48 hours of compound treatment as a proxy for cell viability.\nAssay Submitter: Nathalia J. Martinez, National Center for Advancing Translational Sciences, National Institutes of Health, Rockville, MD, USA; email: natalia.martinez@nih.gov\n[1] Shen, M et al. Quantitative high-throughput phenotypic screening of pediatric cancer cell lines identifies multiple opportunities for drug repurposing. Oncotarget 2017 Dec 19;9(4):4758-4772. PMID 29435139.\nThe cells were obtained from University of North Carolina (UNC), Pediatric Preclinical Testing Program (PPT), and Coriell Institute (CI).\nqHTS cell viability assay:\nCells were assayed in growth media at a density of 500-1,000 cells/well. Five microliters of cells were dispensed into 1,536-well, white, solid-bottom, TC-treated plates (Greiner Bio One) using a multidrop dispenser and incubated at 37 degrees C, 5% CO2, under a humidified atmosphere for 5 hours. Twenty-three nanoliters of compounds and controls (neutral control DMSO or positive control bortezomib at final concentration of 2.3 µM) were subsequently transferred by Kalypsys pintool. For primary screens, the MIPE collection was tested at 11-point dilutions (final concentrations range from 0.78 nM to 46 µM) and the NPC collection at 8-point dilutions (final concentrations range from 0.59 nM to 46 µM). Compounds tested in follow-up screens were assayed at 11-point dilutions. Cells were incubated for 48 hours, followed by addition of 3 µL of CellTiter-Glo (Promega). After a 15 min incubation at room temperature, samples were analyzed for luminescence intensity using a ViewLux High-throughput CCD imager equipped with clear filters.", "values": [{"smiles": "CC1=C(C)C(=O)C(CCCCC#CCCCC#CCO)=C(C)C1=O", "activity change, negative = cytotoxic": "-2.03% (inactive)"}, {"smiles": "COc1cc(C(=O)OCCCN2CCCN(CCCOC(=O)c3cc(OC)c(OC)c(OC)c3)CC2)cc(OC)c1OC", "activity change, negative = cytotoxic": "-20.9% (inactive)"}, {"smiles": "CC(=O)[C@@]1(O)CC[C@H]2[C@@H]3CCC4=CC(=O)CC[C@]4(C)[C@H]3CC[C@@]21C", "activity change, negative = cytotoxic": "-2.43% (inactive)"}, {"smiles": "Cc1ccc(Cl)c(Nc2ccccc2C(=O)O)c1Cl", "activity change, negative = cytotoxic": "13.5% (inactive)"}, {"smiles": "Cc1ccc(S(=O)(=O)NC(=O)NN2CCCCCC2)cc1", "activity change, negative = cytotoxic": "12.8% (inactive)"}, {"smiles": "CCOC(=O)C1=C(C)NC(C)=C(C(=O)OC)C1c1cccc(Cl)c1Cl", "note": "(stereo not given)", "activity change, negative = cytotoxic": "0.411% (inactive)"}, {"smiles": "COc1cc(Cc2cnc(N)nc2N)cc(OC)c1OC", "activity change, negative = cytotoxic": "3.22% (inactive)"}, {"smiles": "CCn1cc(C(=O)O)c(=O)c2cc3c(cc21)OCO3", "activity change, negative = cytotoxic": "9.32% [at 16.1 µM] (inactive)"}, {"smiles": "CC(=O)OCC1=C(C(=O)O)N2C(=O)[C@@H](NC(=O)Cc3cccs3)[C@H]2SC1", "activity change, negative = cytotoxic": "5.59% (inactive)"}, {"smiles": "CC(N=C(NC#N)Nc1ccncc1)C(C)(C)C", "note": "(stereo not given)", "activity change, negative = cytotoxic": "-14.9% (inactive)"}, {"smiles": "CCn1nc(C(=O)O)c(=O)c2cc3c(cc21)OCO3", "activity change, negative = cytotoxic": "9.72% (inactive)"}, {"smiles": "CNC1(C)C2CCC(C2)C1(C)C", "note": "(stereo not given)", "activity change, negative = cytotoxic": "-8.43% (inactive)"}, {"smiles": "CC(=O)OC(C)C[N+](C)(C)C", "note": "(stereo not given)", "activity change, negative = cytotoxic": "-0.484% (inactive)"}, {"smiles": "COc1ccc2c(c1OC)C(=O)O[C@@H]2[C@H]1c2c(cc3c(c2OC)OCO3)CCN1C", "activity change, negative = cytotoxic": "-10.1% (inactive)"}, {"smiles": "O=C(O)CCCCCCCC(=O)O", "activity change, negative = cytotoxic": "-4.03% (inactive)"}, {"smiles": "c1ccc2c(c1)CCCC2C1=NCCN1", "note": "(stereo not given)", "activity change, negative = cytotoxic": "20.9% (inactive)"}, {"smiles": "CCn1ccnc1CC1COc2ccccc2O1", "note": "(stereo not given)", "activity change, negative = cytotoxic": "-0.521% (inactive)"}, {"smiles": "C[N+](C)(C)CCOC(N)=O", "activity change, negative = cytotoxic": "23.7% (inactive)"}, {"smiles": "C=CCc1ccccc1OCC(O)CNC(C)C", "note": "(stereo not given)", "activity change, negative = cytotoxic": "2.4% (inactive)"}, {"smiles": "CC(=O)Nc1nnc(S(N)(=O)=O)s1", "activity change, negative = cytotoxic": "6.37% (inactive)"}, {"smiles": "NCCCNCCSP(=O)(O)O", "activity change, negative = cytotoxic": "9.05% [at 9.22 µM] (inactive)"}, {"smiles": "C[N+](C)(C)CCCCCCCCCC[N+](C)(C)C", "activity change, negative = cytotoxic": "2.58% (inactive)"}, {"smiles": "CC(=O)[C@]1(O)Cc2c(O)c3c(c(O)c2[C@@H](O[C@H]2C[C@H](N)[C@H](O)[C@H](C)O2)C1)C(=O)c1ccccc1C3=O", "Potency": "422 nM (active)"}, {"smiles": "CN(C)CCN(Cc1cccs1)c1ccccn1", "activity change, negative = cytotoxic": "-0.792% (inactive)"}, {"smiles": "CN(C)C/C=C(/c1ccc(Br)cc1)c1cccnc1", "activity change, negative = cytotoxic": "8.11% (inactive)"}, {"smiles": "NS(=O)(=O)c1cc2c(cc1Cl)NC(C1CC3C=CC1C3)NS2(=O)=O", "note": "(stereo not given)", "activity change, negative = cytotoxic": "-4.04% (inactive)"}, {"smiles": "CCCNC(C)C(=O)Nc1ccccc1C", "note": "(stereo not given)", "activity change, negative = cytotoxic": "32.7% (inactive)"}, {"smiles": "NC(N)=N/N=C/c1c(Cl)cccc1Cl", "activity change, negative = cytotoxic": "-11.2% (inactive)"}, {"smiles": "C[C@]12CCC(=O)C=C1CC[C@@H]1[C@@H]2C(=O)C[C@@]2(C)[C@H]1CC[C@]2(O)C(=O)CO", "activity change, negative = cytotoxic": "9.65% (inactive)"}, {"smiles": "Cc1ccc(/C(=C\\CN2CCCC2)c2ccccn2)cc1", "activity change, negative = cytotoxic": "-2.33% (inactive)"}, {"smiles": "CCN(CC)CCOCCOC(=O)C1(c2ccccc2)CCCC1", "activity change, negative = cytotoxic": "-2.09% (inactive)"}, {"smiles": "O=C(CCNNC(=O)c1ccncc1)NCc1ccccc1", "activity change, negative = cytotoxic": "8.01% (inactive)"}, {"smiles": "NC(=O)c1cn(Cc2c(F)cccc2F)nn1", "activity change, negative = cytotoxic": "1.51% (inactive)"}, {"smiles": "CCOC(=O)c1cnc2c(cnn2CC)c1NN=C(C)C", "activity change, negative = cytotoxic": "8.59% (inactive)"}, {"smiles": "CCN1CCc2nc(N)oc2CC1", "activity change, negative = cytotoxic": "15.4% (inactive)"}, {"smiles": "CC(C)(Oc1ccc(CCNC(=O)c2ccc(Cl)cc2)cc1)C(=O)O", "activity change, negative = cytotoxic": "8.58% (inactive)"}, {"smiles": "Cc1nc2c([nH]1)c(=O)n(C)c(=O)n2Cc1ccco1", "activity change, negative = cytotoxic": "3.42% (inactive)"}, {"smiles": "CCCCNc1ccc(C(=O)OCCN(C)C)cc1", "activity change, negative = cytotoxic": "9.17% (inactive)"}, {"smiles": "Cc1cc(C)c(/C=C2\\C(=O)Nc3ccccc32)[nH]1", "activity change, negative = cytotoxic": "-7.07% (inactive)"}, {"smiles": "CCCN1C[C@H](CSC)C[C@@H]2c3cccc4[nH]cc(c34)C[C@H]21", "activity change, negative = cytotoxic": "-3.11% (inactive)"}]}]}
